# High-throughput results as filed in PubChem BioAssay.
# Most compounds without a hit are left out; they make up all but 6.7% or so of the library.
# Pf Dd2 inh = inhibitors of Plasmodium falciparum Dd2 growth; P. falciparum Dd2 growth, SYBR Green, 72 h; stronger effect = lower value; activity change, % at 10 µM; 94,000 compounds, 2.3% hits; in the data active = activity change below about -80%; inconclusive = no clear call, values can overlap the other calls
# C diff HTS = blocks growth of Clostridium difficile; Clostridium difficile clinical isolate growth, OD600, 24 h; stronger effect = lower value; growth activity, negative = inhibition, % at 16 µg/mL (by protocol); AID 1259249; 86,000 compounds, 0.25% hits;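 active = mean growth activity at or below -80% and every replicate also at or below -80%; inconclusive = mean at or below -80% but some replicate above -80%; inactive = mean growth activity above -80%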
# T cruzi growth-1 = T. cruzi proliferation inhibition; T. cruzi beta-gal in NIH3T3, GalScreen luminescence, 90 h; inhibition, % at 8.34 µM; 77,000 compounds, 5.9% hits;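 active = mean inhibition above about 93%, with at least 55% of replicates each passing it, limit read from the data, passing the limit was not always enough; inconclusive = only one of those two conditions holds; inactive = neither condition holds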
# T cruzi growth-2 = blocks T. cruzi growth in NIH3T3 host cells. T. cruzi beta-gal in NIH3T3, GalScreen luminescence, 90 h. 5,600 compounds, 72% hits. AID 651739. inhibition, % at 8.35 µM. shares compounds with T cruzi growth-1;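 active = mean replicate inhibition above about 95% and at least 55% of replicates individually reaching it, limit read from the data; inconclusive = only one of the two criteria is met; inactive = neither criterion is met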
# T cruzi growth-3 = inhibitors of T. cruzi proliferation; shares compounds with T cruzi growth-1; T. cruzi beta-gal in NIH3T3, GalScreen luminescence, 90 h; inhibition, % at 2.09 µM; 5,600 compounds, 21% hits; AID 651740;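 active = mean inhibition above about 95%, with at least 55% of replicates also reaching it, limit read from the data; inconclusive = meets just one of the two conditions; inactive = meets neither condition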
# NIH3T3 tox = cytotoxicity in mouse NIH/3T3 fibroblasts. 5,600 compounds, 14% hits. shares compounds with T cruzi growth-1. NIH/3T3 viability, CellTiter-Glo ATP luminescence, 90 h. AID 651742. cytotoxicity (signal decrease), % at 8.35 µM;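 active = mean signal decrease across replicates above about 35% based on untreated-well scatter, with enough replicates individually passing, limit read from the data; inconclusive = no rule stated though some were filed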
# NIH3T3 tox 2 = kills mouse NIH/3T3 fibroblasts | shares compounds with T cruzi growth-1 | 5,600 compounds, 56% hits | inhibition, % at 24.9 µM | AID 651744 | NIH/3T3 viability, CellTiter-Glo ATP luminescence, 90 h;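 active = mean loss of cell viability signal at or above a set limit, and enough replicates individually reaching it; inconclusive = meets only the mean limit or only the replicate share; inactive = meets neither condition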
# A number is an active result; – = inactive; ? = inconclusive; · = not tested or not shown.
SMILES,Pf Dd2 inh,C diff HTS,T cruzi growth-1,T cruzi growth-2,T cruzi growth-3,NIH3T3 tox,NIH3T3 tox 2
Cc1noc(C)c1S(=O)(=O)Nc1cccc2c1O[C@H](CN(C)Cc1ccc(-c3ccccc3)cc1)[C@H](C)CN([C@@H](C)CO)C2=O,–,–,100,–,–,–,–
C[C@H](CO)N1C[C@H](C)[C@@H](CN(C)C(=O)NC2CCCCC2)OCCCC[C@H](C)Oc2ccc(N(C)C)cc2C1=O,·,–,–,·,·,·,·
COc1ccc(CN(C)C[C@@H]2OCCCC[C@@H](C)Oc3ccc(NS(=O)(=O)c4ccc(F)cc4)cc3C(=O)N([C@H](C)CO)C[C@H]2C)cc1,–,–,–,·,·,·,·
CCCC#Cc1ccc2c(c1)O[C@@H](CN(C)S(=O)(=O)c1cccc(F)c1)[C@H](C)CN([C@@H](C)CO)S2(=O)=O,–,–,124,106,108,–,67
C[C@@H]1CCCCO[C@H](CN(C)S(=O)(=O)c2ccccc2)[C@H](C)CN([C@@H](C)CO)C(=O)c2cc(NS(=O)(=O)c3ccc(Cl)cc3)ccc2O1,–,–,118,–,–,–,–
C[C@H](CO)N1C[C@H](C)[C@H](CN(C)C(=O)c2ccncc2)Oc2ncc(C#CC3CCCCC3)cc2C1=O,–,–,–,·,·,·,·
COc1ccc(NC(=O)Nc2ccc3c(c2)CC(=O)N([C@@H](C)CO)C[C@@H](C)[C@H](CN(C)S(=O)(=O)c2ccccc2)O3)cc1,–,–,–,·,·,·,·
CCN1[C@@H]2c3ccc(-c4ccc(F)cc4)c(=O)n3C[C@@H]2[C@@H](CO)[C@@H]1C(=O)NC1CCC1,–,–,·,·,·,·,·
C[C@H](CO)N1C[C@H](C)[C@H](CN(C)S(C)(=O)=O)Oc2cc(-c3ccccc3)ccc2S1(=O)=O,–,–,–,·,·,·,·
C[C@H]1CCCCO[C@H](CN(C)Cc2ccncc2)[C@@H](C)CN([C@@H](C)CO)C(=O)c2cc(NC(=O)Nc3ccc(C(F)(F)F)cc3)ccc2O1,–,–,99,100,–,–,83
C[C@H]1CN([C@@H](C)CO)S(=O)(=O)c2ccc(C#Cc3ccccn3)cc2O[C@H]1CN(C)CC1CC1,–,–,–,·,·,·,·
COc1ccccc1S(=O)(=O)N(C)C[C@@H]1Oc2cc(/C=C/c3ccccc3)ccc2S(=O)(=O)N([C@@H](C)CO)C[C@@H]1C,–,–,–,·,·,·,·
COc1ccc(NC(=O)Nc2cccc3c2O[C@@H](CN(C)Cc2ccc(Cl)c(Cl)c2)[C@@H](C)CN([C@@H](C)CO)C3=O)cc1,–,–,121.7,99.5,–,–,51.2
C[C@H]1CCCCO[C@H](CN(C)Cc2ccc(C(F)(F)F)cc2)[C@@H](C)CN([C@@H](C)CO)C(=O)c2cc(NC(=O)c3ccncc3)ccc2O1,–,–,98,103,–,–,106
COc1ccc2c3c([nH]c2c1)[C@@H](CO)N(C(=O)Nc1ccc(F)cc1)CC31CN(S(=O)(=O)c2cn(C)cn2)C1,–,–,·,·,·,·,·
C[C@@H]1CN([C@H](C)CO)C(=O)c2cc(NC(=O)NC3CCCCC3)ccc2O[C@@H](C)CCCCO[C@@H]1CN(C)Cc1ccc(C(=O)O)cc1,–,–,–,·,·,·,·
C[C@@H]1CN([C@@H](C)CO)S(=O)(=O)c2ccc(C3=CCCC3)cc2O[C@H]1CN(C)C(=O)c1ccncc1,–,–,–,·,·,·,·
COc1ccc(CN(C)C[C@@H]2OCCCC[C@@H](C)Oc3ccc(NS(=O)(=O)c4ccc(Cl)cc4)cc3C(=O)N([C@@H](C)CO)C[C@@H]2C)cc1,–,–,?,?,–,–,107
CCCNC(=O)C[C@@H]1CC[C@H]2[C@H](COc3ccc(NC(=O)c4cc(F)cc(F)c4)cc3C(=O)N2C)O1,–,–,–,·,·,·,·
CC(C)CC#Cc1ccc2c(c1)O[C@@H](CN(C)C(=O)Cc1ccncc1)[C@@H](C)CN([C@H](C)CO)S2(=O)=O,?,–,–,·,·,·,·
C[C@@H]1CN([C@@H](C)CO)C(=O)CCCn2nncc2CO[C@@H]1CN(C)C(=O)c1ccc2ccn(C)c2c1,–,–,–,·,·,·,·
O=C(c1cccnc1)N1CC(=O)N2[C@H](C1)[C@H](c1ccc(-c3ccc(F)cc3)cc1)[C@@H]2CO,–,–,·,·,·,·,·
COc1cccc(-c2ccc([C@H]3[C@H](C#N)N(C(=O)Cc4ccncc4)[C@H]3CO)cc2)c1,?,–,?,102,–,–,52
COc1ccc(-c2ccc3c(c2)[C@@H]2[C@@H](CCN2C(=O)Cc2ccccn2)[C@@H](CO)N3C)cc1,–,–,?,107.1,–,–,–
C[C@H](CO)N1C[C@H](C)[C@H](CN(C)Cc2ccc(Oc3ccccc3)cc2)Oc2ccc(NC(=O)c3ccncc3)cc2CC1=O,–,–,102,102,–,–,103
SMILES,Pf Dd2 inh,C diff HTS,T cruzi growth-1,T cruzi growth-2,T cruzi growth-3,NIH3T3 tox,NIH3T3 tox 2
C[C@@H]1CCCCO[C@@H](CN(C)C(=O)Nc2ccccc2)[C@H](C)CN([C@H](C)CO)C(=O)c2cc(NC(=O)Nc3ccc(C(F)(F)F)cc3)ccc2O1,–,–,·,·,·,·,·
O=C(C[C@@H]1CC[C@H]2[C@@H](COC[C@@H](O)CN2Cc2cccc(Cl)c2)O1)NCc1cccc(F)c1,–,·,–,·,·,·,·
Cc1ccc(S(=O)(=O)Nc2ccc3c(c2)C(=O)N([C@H](C)CO)C[C@@H](C)[C@H](CN(C)S(=O)(=O)c2ccc(F)cc2)OCCCC[C@H](C)O3)cc1,–,–,·,·,·,·,·
C[C@@H](O)C#Cc1ccc([C@@H]2[C@@H](CO)N3CCCCN(C(=O)Nc4ccccc4)C[C@@H]23)cc1,–,–,–,·,·,·,·
COC(=O)C[C@H]1CC[C@@H]2[C@@H](COc3ccc(NC(=O)c4ccc(OC)cc4)cc3C(=O)N2C)O1,–,–,–,·,·,·,·
CN(C)CC#Cc1ccc([C@H]2[C@@H](CO)N3CCCCN(S(=O)(=O)c4ccccc4F)C[C@H]23)cc1,–,–,–,·,·,·,·
CCCC#Cc1ccc2c(c1)O[C@H](CN(C)Cc1ccccc1)[C@@H](C)CN([C@@H](C)CO)S2(=O)=O,–,·,·,·,·,·,·
COc1ccc(CN(C)C[C@@H]2Oc3ccc(NS(=O)(=O)c4ccc(C)cc4)cc3CC(=O)N([C@@H](C)CO)C[C@H]2C)cc1,–,–,·,·,·,·,·
C[C@@H]1CN([C@H](C)CO)C(=O)c2cc(/C=C/c3ccccc3)cnc2O[C@@H]1CN(C)Cc1ccccc1F,–,–,116,–,–,–,35
Cc1ccc(-c2ccc3c(c2)O[C@H](CN(C)C(=O)C2CCCCC2)[C@@H](C)CN([C@@H](C)CO)S3(=O)=O)cc1,–,·,123.3,102.3,100.4,–,104.3
C[C@H](CO)N1C[C@H](C)[C@@H](CN(C)Cc2ccc(-c3ccccc3)cc2)Oc2ccc(NS(=O)(=O)c3ccc(Cl)cc3)cc2CC1=O,–,·,–,·,·,·,·
C[C@H](CO)N1C[C@H](C)[C@@H](CN(C)C)Oc2ccc(NC(=O)CCCCCC(=O)Nc3ccccc3N)cc2C1=O,–,–,·,·,·,·,·
C[C@@H]1CCCCO[C@H](CN(C)C(=O)Nc2ccc3c(c2)OCO3)[C@H](C)CN([C@@H](C)CO)C(=O)c2cc(NC(=O)Nc3ccc4c(c3)OCO4)ccc2O1,–,·,–,·,·,·,·
CN(C)CC(=O)N[C@H]1CC[C@@H](CC(=O)NCc2ccccc2F)O[C@@H]1CO,–,–,–,·,·,·,·
COc1ccc2c3c([nH]c2c1)[C@@H](CO)N(C(=O)Nc1ccc(F)cc1)CC31CN(CC2CC2)C1,–,·,·,·,·,·,·
